Experimental data from PubChem BioAssay AID1321 (The Scripps Research Institute Molecular Screening Center, 2008).
The campaign covered roughly 220,000 compounds. About 2,600 (1.2%) were called active. The entries come from a sample that favours actives as a whole. A number with no mark means an inactive call.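 How the source made its calls: active means activation above the mean of all tested compounds plus 3 SD, set per screening run (cut at about 8.8% in these data); inactive means the rest.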

target: Wee1-like protein kinase (Homo sapiens) (UniProt P30291); assay: Wee1 degradation inhibitors, primary screen, cell-based, HeLa, Wee1K328M-luciferase, luminescence (AID 1321); conditions: HeLa Luc-Wee1K328M stability, at 5 µM, active compounds read high;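 further: cells exposed to compound for 20 h before luminescence read; 0% = DMSO alone and 100% = MG132 at 30 µM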

Structure (SMILES) | activation
O=C(N/N=C/c1c(O)n(Cc2ccccc2)c(=O)[nH]c1=O)c1ccccc1 | 16.4% (active)
CCCCC(=O)N/N=C/c1c(O)n(-c2ccccc2)c(=O)[nH]c1=O | -2.55%
O=c1[nH]c(=O)n(Cc2ccccc2)c(O)c1/C=N/Nc1c(F)c(F)c(F)c(F)c1F | -0.63%
NC(=O)Nc1cccc(C(F)(F)F)c1 | 0.59%
CN(C)CC1CCCCC1=O (stereo not given) | -1.81%
